Source: PubChem BioAssay
Compounds with a hit are over-represented: about 19% of the library has one in this group of screens.
DT40 TDP1 no CPT: qHTS for Inhibitors of human tyrosyl-DNA phosphodiesterase 1 (TDP1): qHTS in cells in absence of CPT. DT40 Tdp1-/- hTDP1 cells, no CPT, ATP luminescence, 48 h. Potency, µM (doses to about 46.2 µM), without a hit: at the highest dose activity change, negative = growth inhibition, actives largely listed as inhibitors. actives 15% (n = 420,000). AID 686978, 2013; also: potency is read from the fitted curve at half-maximal effect; nearly all actives have a fitted effect of over 55% in size
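Growth kinetics read by CellTiter-Glo luminescence after ≥48 hr at 37 °C. Cells: DT40 Tdp1-/- stably carrying human TDP1, 400 per well, compound exposure in the absence of CPT (DMSO vehicle).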
TDP1 cell CPT: growth inhibition of DT40 Tdp1-/-;hTDP1 cells with camptothecin (screen for TDP1 inhibitors) | Potency, µM (titrated, usually from 46.2 µM), inactives show at the top dose activity change, negative = growth inhibition, most hits filed as inhibitors | actives 12% (n = 420,000) | chicken DT40 Tdp1-/-;hTDP1 cells + 20 nM CPT, ATP luminescence, 48 h; also: potency is read from the fitted curve at half-maximal effect; nearly all actives have a fitted effect of over 55% in size
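Chicken DT40 Tdp1-/- cells stably complemented with human TDP1 were seeded at 400 cells/well in medium containing 20 nM camptothecin, exposed to pin-transferred compounds, and grown at 37 °C for at least 48 hr. Viability was read as ATP luminescence.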
ELG1 repair inh: inhibitors of ELG1-dependent DNA repair in HEK293T cells. AID 504467. actives 2.3% (n = 330,000). HEK293T ELG1-luciferase reporter, luminescence, 16 h; DNA damage induced by 5-fluorouridine. Potency, µM (series often up to 46.1 µM), for inactives: at the top dose activity change, negative = inhibition, most hits filed as inhibitors; also: potency is read from the fitted curve at half-maximal effect; nearly all actives have a fitted effect of over 55% in size
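In this reporter screen, reduction of luminescence relative to DMSO vehicle indicated activity. Compounds and 5-fluorouridine were added together to 2,000 cells per well, incubated for 16 hr at 37 °C, then developed with ONE-Glo.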
IL-1B inflam inh: inhibitors of inflammasome signaling (IL-1 beta secretion); THP-1 LPS/ATP IL-1B secretion, AlphaLISA, 16 h; stronger effect = lower value; activity change, % at 57.5 µM; actives 4.7% (n = 360,000); AID 743279; in the data active = activity change below about -50%; inconclusive = mostly about -30% to -49%
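Secreted IL-1B measured by AlphaLISA bead assay after 16 h compound exposure of THP-1 cells; compounds (final up to 57.5 uM) added 1 h before LPS (250 ng/mL) and ATP (1.25 mM) stimulation; lower signal means less secretion.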
HT1080-NT tox: kills 2HG-producing HT-1080-NT fibrosarcoma cells. actives 1.6% (n = 360,000). Potency, µM (top dose mostly 46.1 µM), inactives show at the highest dose activity, negative = less viability, actives largely listed as cytotoxic. AID 686970. HT-1080-NT fibrosarcoma viability, CellTiter-Glo ATP luminescence, 48 h;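 also: NT is the 2HG producing partner of a matched IDH1 knockdown line; potency is read from the fitted curve at half-maximal effect; 0% = DMSO-treated cells and -100% = media-only wells without cells; nearly all actives have a fitted effect of over 55% in size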
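Luminescent CellTiter-Glo readout after 48 hours of compound exposure at 37 degrees C defined viability of HT-1080-NT cells. Activity was normalized to DMSO wells and cell-free media wells; concentration-response curves were fitted and assigned curve classes.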
HT1080 IDH1KD tx: HT-1080 IDH1 knockdown cell toxicity (counter line) | HT-1080 IDH1 knockdown viability, ATP luminescence, 48 h | Potency, µM (top dose mostly 46.1 µM), for the others: at the highest dose activity, negative = toxicity, actives largely listed as cytotoxic | actives 2% (n = 360,000) | AID 686971;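 also: potency is read from the fitted curve at half-maximal effect; 0% = DMSO wells and -100% = cell-free medium wells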
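After a 2 h attachment period, IDH1KD HT-1080 cells took pin-transferred compound for 48 h at 37 °C; ATP-based luminescence after 10 min room-temperature reagent incubation reported viability.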
Starred values were filed as active, the others as inactive; ? = inconclusive; / = no result given; [ ] = dose if it differs, or a comment. Unless noted, calls follow the shape of the dose curve; as a rule, active = well fitted curve in the direction sought with a large enough effect; inconclusive = small, poorly fitted or top-dose-only effect, or another doubt; inactive = no such curve, though single readings can be large; an effect the other way counts as inactive or inconclusive. Unless noted, % is scaled to controls: 0 for no effect and ±100 for the full control effect.

SMILES	DT40 TDP1 no CPT	TDP1 cell CPT	ELG1 repair inh	IL-1B inflam inh	HT1080-NT tox	HT1080 IDH1KD tx
COc1ccccc1/C=C(/C(=O)OCC(=O)Nc1cc(C)ccc1C)c1ccccc1	21µM*	26µM*	-29%	-20	-2%	-1%
COc1ccc(N/N=C(C)/C(=N/O)C(=O)Nc2ccccc2)cc1	15µM*	?	?	-8	?	?
O=C(NC(Nc1nc2ccc([N+](=O)[O-])cc2s1)(C(F)(F)F)C(F)(F)F)c1cccnc1	2.3µM*	3.7µM*	?	-70*	9.2µM*	13µM*
COc1ccc(NS(=O)(=O)c2ccc(C(=O)N3CCCCCC3)cc2)cc1	8.2µM*	10µM*	?	-52*	18µM*	-10%
CCNCCCNCCCCNCCCNCC	5.3µM*	3.8µM*	/	/	/	/
COC(=O)c1ccccc1NC(=O)N1c2ccccc2Sc2ccccc21	?	18µM*	-6%	-17	-16%	-26%
CC(=O)Nc1cc(-c2ccccc2)cn2c(-c3ccc(F)cc3)cnc12	?	?	/	?	-1%	4%
COc1cccc(N2CCN(c3ncnc4c3nc3n4CCCCC3)CC2)c1	10µM*	16µM*	/	/	/	/
O=S(=O)(Nc1ccc2nc(-c3ccc(F)cc3)oc2c1)c1ccccc1	-29%	?	/	/	/	/
CCOCCCNC(=O)CCn1ccc2cc(S(=O)(=O)N3CCCC3)ccc21	12%	-14%	-1%	0	-5%	-1%
O=C(Nc1ccc(Oc2ccccc2)cc1)C1CCCO1 (stereo not given)	-24%	-6%	?	1	0%	-6%
Cc1[nH]nc(N=CC2=C(O)CC(c3ccco3)CC2=O)c1-c1ccccc1 (stereo not given)	?	?	-23%	-19	?	10%
COc1cc(-c2nc3nc[nH]n3c2Nc2ccc(C(C)C)cc2)ccc1O	7.3µM*	23µM*	/	/	/	/
Cc1ccc(C)c(N2CCN(C(=O)c3ccc4nsnc4c3)CC2)c1	13µM*	12µM*	?	?	8.2µM*	9.2µM*
COc1ccc(S(=O)(=O)N(C(=O)c2ccncc2)c2ccc3oc(C)c(C(C)=O)c3c2)cc1	2.3µM*	3.7µM*	/	/	/	/
CCOC(=O)c1[nH]c(C)c(C(=O)/C=C/c2ccc(C(=O)O)cc2)c1C	-22%	9%	-4%	-13	-2%	?
S=c1nc(-c2ccc(Br)cc2)oc2c1CCCC2	-98%	21µM*	?	23	16%	17%
Cc1ccc(C)c(S(=O)(=O)Nc2ccc(C(=O)NCCCN3CCOCC3)cc2)c1	-16%	?	3%	5	-4%	2%
COc1ccc2[nH]cc(CCNC(=O)Cn3cc(C)c(=O)[nH]c3=O)c2c1	5%	1%	/	24	5%	4%
O=S(=O)(Nc1ccc(-c2ccc(N3CCCC3)nn2)cc1)c1ccccc1Cl	-24%	?	/	/	/	/
COC(=O)c1ccc(NC(=O)N2CCN(Cc3cc(=O)n4nc(-c5ccc(C)cc5)sc4n3)CC2)cc1	-10%	-1%	/	/	/	/
Cc1ccc(C2CC(=O)C=C(O)C2)cc1 (stereo not given)	-15%	-6%	-3%	14	15%	18%
CCOc1ncccc1C(=O)NCc1cccc(OC)c1	-25%	?	5%	-15	22%	27%
CN(C)CCCNc1nc2cc(-c3ccc4c(ccn4C)c3)sc2c(=O)n1C	?	21µM*	/	-28	?	?
CC(C)NC(=O)CSc1c2c(nc3ccccc13)CCCC2	?	-2%	27%	34	10%	10%
SMILES	DT40 TDP1 no CPT	TDP1 cell CPT	ELG1 repair inh	IL-1B inflam inh	HT1080-NT tox	HT1080 IDH1KD tx
CC(NS(=O)(=O)c1ccc(Br)cc1)C(c1cccs1)N1CCOCC1 (stereo not given)	?	18µM*	23%	10	-8%	12%
O=C(CN1CCOCC1)Nc1cc(C(F)(F)F)ccc1Cl	-22%	-23%	?	-4	-10%	9%
Cc1ccc(-c2cc(-c3ccccc3Cl)c(C#N)c(N)n2)o1	?	?	?	?	-2%	-18%
CC(=O)NC(c1cccc(F)c1)c1nc(-c2cc3ccccc3o2)cs1 (stereo not given)	21µM*	?	/	36	?	?
CC(CCC(C)[n+]1cccc(C#N)c1)[n+]1cccc(C#N)c1 (stereo not given)	-23%	-8%	/	/	/	/
Cc1cc(Cl)ccc1C(=O)C1CCCN(C(=O)c2cc(C(C)C)no2)C1 (stereo not given)	-22%	?	-10%	-15	3%	-6%
Cn1nnnc1Sc1ncnc2scc(-c3ccc4c(c3)OCO4)c12	/	/	-22%	/	/	/
COc1ccccc1C1CC(=O)Oc2cc(C)c(Cl)c(C)c21 (stereo not given)	-13%	5%	1%	42	6%	-3%
COc1ccccc1NC(=O)Cn1cnc2c(oc3nc4c(cc32)CCCC4)c1=O	-25%	?	-3%	-24	?	18%
COc1ccc(C(=O)c2ccc(OC)c(OC)c2OC)cc1	3.7µM*	3.7µM*	/	-7	?	10µM*
O=C(NC1CCCCC1)c1cc2nc3c(c(C(F)(F)F)n2n1)CCCC3	21µM*	?	?	-17	0%	-1%
CC(=O)Nc1ccc(C(=O)N/N=C/c2ccccc2OCc2ccccc2)cc1	21µM*	?	?	13	16µM*	21µM*
O=C(CN1CCCN(Cc2ccccc2Cl)S1(=O)=O)Nc1ccc2c(c1)OCCO2	-25%	?	/	/	/	/
COc1ccc(N2CCN(Cc3cc(=O)oc4cc(C)c(Cl)c(C)c34)CC2)cc1	9.2µM*	15µM*	11%	0	0%	-2%
COc1ccc(/C=C(/NC(=O)c2ccc([N+](=O)[O-])cc2)C(=O)NCCCN(C)C)cc1	-7%	4%	3%	-1	0%	0%
O=C(NC1CCCC1)c1cnn(-c2ccc(F)cc2F)c1C1CCNCC1	?	-24%	/	/	/	/
COc1ccc(NC(=O)C(C2CC2)n2c(=O)c(-c3ccccc3)nc3ccccc32)cc1 (stereo not given)	15µM*	?	/	-17	1%	0%
